# Laboratory results from PubChem BioAssay (NCI).
# Where “and” joins values, the source holds several entries; their conditions need not be identical. Equal entries are not always repeated. The panel holds about 83,000 compounds, 20% with a hit somewhere; the sample as a whole holds those more often.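 The test compound was applied at a single concentration to cells in 96-well plates for 48 hours, and percent growth was recorded.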 Calls of active or inactive are those of the source. The calls were made as follows: active = growth percent below 10; inactive = the rest.
# System: MDA-MB-468 breast
# Experiment: NCI-60 one-dose screen, 48 h (100 = growth as untreated, 0 = no growth, -100 = all killed)
# Conditions: 10 µM unless noted
row,Structure (SMILES),growth
1,FC(F)(F)c1ccc(-c2cnc(Br)nc2NC2CCCCCC2)cc1,12.6% (inactive)
2,CCCC(=O)NC(c1ccc2c(c1)OC(F)(F)O2)c1cc(C)c2cccnc2c1O (stereo not given),-14.7% (active)
3,CCOC(=O)c1c2c(c(C)n1Cc1ccc(OC)cc1)-c1nc(N)ncc1CC2,107% (inactive)
4,COC(=O)[C@]12CC[C@@H](C)[C@H](C)[C@@H]1C1=CC[C@@H]3[C@@]4(C)C[C@@H](O)OC[C@](C)(C=O)C4C(=O)C[C@@]3(C)[C@]1(C)CC2 (stereo not given in full),-0.84% (active)
5,C=C1C(=O)O[C@H]2[C@H]1CC/C(COC(=O)c1cccc3ccccc13)=C\CC[C@@]1(C)O[C@@H]21,-45.1% (active)
6,CCN(Cc1ccccc1)C1CCN(Cc2cc(Br)ccc2O)CC1,25.5% (inactive)
7,O=C1Nc2ccccc2C12Nc1cc(Cl)ccc1S2 (stereo not given),105% (inactive)
8,Nc1ncc(-c2ccc3ncnc(Nc4ccc(F)c(Cl)c4)c3c2)cn1,-22.3% (active)
9,Cc1ccc(-c2nc(/C=N/Nc3cc(C)nc4ccc(Cl)cc34)c(C)o2)cc1,-76% (active)
10,COc1ccc2[nH]c(C(=O)OCc3ccc4c(Cl)cc(Cl)c(O)c4n3)cc2c1,-83.1% (active)
11,O=C1NN(C(=O)c2ccc(Cl)cc2)C(c2ccccc2)=N/C1=C\c1ccc(F)cc1,67.9% (inactive)
12,CN1CCN(c2ccc(-c3cnc4c(-c5csc6ccccc56)cnn4c3)cc2)CC1,-26.8% (active)
13,O=C1/C(=C/c2ccc(Cl)cc2)CN(C(=O)C(Cl)Cl)C/C1=C\c1ccc(Cl)cc1,-59.7% (active)
14,COc1cc(/C=C/C(=O)c2cc(-c3ccc(F)cc3)ccc2O)cc(OC)c1OC,65.6% (inactive)
15,O=C(Oc1cccc2cccnc12)c1ccccc1,71.7% (inactive) and 93.1% (inactive)
16,CC(C)CNC(=O)c1ccccc1C(=O)NC1(C(=O)NCC(C)C)CCCC1,101% (inactive) and 121% (inactive)
17,FC(F)(F)Oc1ccc2c(c1)C[C@H]1C[C@@H](c3ccoc3)N2O1,118% (inactive)
18,CSCCCNC(=O)c1ccc2c(c1)/C(=C/c1[nH]c(C)cc1C)C(=O)N2,42.7% (inactive)
19,CCCCC[C@@H]1Cc2cc(O)c(C(=O)O)c3c2[C@H](C[C@]2(OC[C@@H](CC(=O)[C@@](C)(CC)C(=O)OC)[C@@H]2C)O3)O1,110% (inactive)
20,Cc1ccc2ccccc2c1C[n+]1ccccc1,50.5% (inactive)

row,Structure (SMILES),growth
1,C=C1C(=O)O[C@H]2[C@H]1CC/C(C(=O)Nc1ccc(OC)c(C(N)=O)c1O)=C\CC[C@@]1(C)O[C@@H]21,20.4% (inactive)
2,O=C1c2ccccc2C2(c3ccc(O)cc3)c3ccccc3Oc3cccc1c32 (stereo not given),-8.79% (active)
3,Cc1cccc2sc(/N=C(\N)C(Cl)(Cl)Cl)nc12,110% (inactive)
4,CC/C=C\C[C@H](O)C/C=C1/C(=O)C(Cl)=C[C@@H]1C/C=C\CCCC(=O)OC,-62.1% (active)
5,O=c1[nH]c2c3ccncc3cc(-c3cccc(Cl)c3)c2c2cnccc12,42.1% (inactive)
6,COc1cc(OC)cc(-c2ccc(-c3ccc(C(=N)N)cn3)o2)c1,-69.9% (active)
7,COC(=O)c1c2c(c(C)[n+]([O-])c1C)C(=O)C=C(NCc1ccc(F)c(Cl)c1)C2=O,-70.5% (active)
8,Cc1cc(N2CCN(C)CC2)nc(N(CCNc2ccnc3cc(Cl)ccc23)Cc2ccco2)n1,37.5% (inactive)
9,c1cc2cccc3c4cccc5cccc(c(c1)c23)c54,101% (inactive)
10,C(=C\c1nc2ccccc2[nH]1)/c1nc2ccccc2[nH]1,106% (inactive)
11,COc1cc2nc(-c3ccc(C(F)(F)F)cc3)cc(OCCCN3CCOCC3)c2cc1OC,49.4% (inactive)
12,CCCCCCN(C)Cc1ccc(OCCOc2ccc(CN(C)CCCCCC)cc2)cc1,-59.9% (active)
13,C=CC(=O)Nc1cccc(Oc2nc(Nc3ccc(N4CCN(C)CC4)cc3)nc3ccsc23)c1,-69.1% (active)
14,COc1ccc(C2=NN(c3nc(-c4ccc(OC)cc4)c(C#N)c(=O)n3C)C(=O)CC2)cc1,96.2% (inactive)
15,CN(C)c1ncnc2c1ccn2C1OC(CO)C(O)C1O (stereo not given),-64.3% (active)
16,CC1(C)CC[C@]2(C(N)=O)CC[C@]3(C)C(=CC[C@@H]4[C@@]5(C)C/C(=C/c6cccnc6)C(=O)C(C)(C)[C@@H]5CC[C@]43C)[C@@H]2C1,-17.1% [100 µM] (active)
17,CCCCC(CC#N)(CCC)CCC,112% (inactive)
18,C=CCNCCCN1C(=O)c2ccc3c4c(ccc(c24)C1=O)C(=O)N(CCCNCC=C)C3=O,-88.5% (active)
19,Cc1ccc2c(c1)C(=O)c1c-2c(OCCCN(C)C)nc2ccccc12,28.9% (inactive)
20,CC1=Cc2ccccc2OC12C=Cc1ccccc1O2 (stereo not given),97% (inactive)
